Experimental data reported in PubChem BioAssay (Tox21).
Values without a mark were called inactive. Activity calls are given as the source filed them. Calls follow the shape of the dose curve; as a rule, active = well fitted activation curve with a large enough effect in the repeat runs; inconclusive = weak or mixed curves; inactive = flat fitted curve, though single readings scatter.

experiment: A CellTox Green Cytotoxicity Assay to monitor cytotoxicity in HEK293 cells - 0 hour (AID 1224869); settings: CellTox Green fluorescence; series mostly up to 76.8 µM; cytotoxicity: at the top concentration; also: nearly all actives have a fitted effect of over 50% in size
From the text: National Center for Advancing Translational Sciences [NCATS]
NIH Chemical Genomics Center [NCGC]
U.S. Environmental Protection Agency [EPA]
National Institutes of Environmental Health Sciences [NIEHS]
National Toxicology Program [NTP]
Cell-based models are critical for drug discovery. Determining the natural cytotoxic effects resulting from test compounds is an essential research activity. A CellTox Green Cytotoxicity Assay to monitor cytotoxicity in real time of continues cell culture during 40 hours of the compound treatment was used to screen Tox21 10K library compounds in Hek293 cells. CellTox Green Cytotoxicity Assay is a nonlytic, homogeneous, biofluorescent method to measure cytotoxicity in cell culture after experimental manipulation. The assay system uses a proprietary asymmetric cyanine dye that is excluded from viable cells but preferentially stains the dead cell's DNA. […] Viable cells produce no appreciable increases in fluorescence. Therefore, the fluorescence signal produced by the binding interaction with dead cell DNA is proportional to cytotoxicity.
The mixture of Hek293 cell suspension and reagents were dispensed at 600cells/6 ul/well in 1536-well tissue culture treated black solid bottom plates using a Multidrop dispenser. After the assay plates were incubated at a 37 C/5% CO2 incubator for 5 hours, 23 nL of compounds dissolved in DMSO, positive and negative controls was transferred to the assay plate by a pintool work station. The plates were incubated at 37 C for 40 hours. The fluorescence intensity were measured at 0h, 8h, 16h, 24h, 32h and 40h time points using ViewLux plate reader during compound treatment.
% is scaled to controls: 0 for no effect and ±100 for the full control effect.

Row | Structure (SMILES) | cytotoxicity | Potency
1 | CCc1c(Br)c(Br)c(Br)c(Br)c1Br | 0.155% | 
2 | CCc1cccc(CC)c1N(COC)C(=O)CS(=O)(=O)O | 0.52% | 
3 | Cn1cnc2ncnc(N)c21 | -5% [at 35.3 µM] | 
4 | CCCCCCCOC(=O)c1ccc(O)cc1 |  | inactive
5 | C/C=C/CO | 5.75% | 
6 | CCOC(=O)CC(C)O (stereo not given) | -6.86% | 
7 | CCCCOC(=O)C(C)CC (stereo not given) | -8.63% | 
8 | CCCCCCCC/C=C\CCCCCCCC(=O)NCc1ccc(O)c(OC)c1 | 8.05% [at 35.3 µM] | 
9 | COC(=O)NCCC[Si](OC)(OC)OC | 0.678% | 
10 | Nc1ncnc2c1ncn2[C@@H]1O[C@H](COP(=O)(O)O)[C@@H](O)[C@H]1O | -8.06% [at 35.3 µM] | 
11 | CCCCN(C)C | 0.386% | 
12 | COc1cc(C(=O)NS(=O)(=O)c2ccccc2C)ccc1Cc1cn(C)c2ccc(NC(=O)OC3CCCC3)cc12 | 7.66% [at 35.3 µM] | 
13 | CN1[C@@H]2CC[C@@H]1CC(OC(=O)C(CO)c1ccccc1)C2 (stereo not given in full) | 7.24% [at 35.3 µM] | 
14 | O=C(c1ccccc1)c1cc(Cl)ccc1O | 2.1% | 
15 | CCOC(=O)[C@@](C)(N)Cc1ccc(O)c(O)c1 | 0.383% [at 35.3 µM] | 
16 | COc1cccc(CCc2ccccc2OCC(CN(C)C)OC(=O)CCC(=O)O)c1 (stereo not given) | -5.55% [at 35.3 µM] | 
17 | CCCCC(CC)COC(=O)c1ccc(O)cc1 (stereo not given) |  | inactive
18 | C=CC(=O)OCC(O)COc1ccccc1 (stereo not given) | -0.23% | 
19 | c1cc[nH]c1 | 11.1% | 
20 | CCC1CCCCC1 | 0.335% | 

Row | Structure (SMILES) | cytotoxicity | Potency
21 | CC(C)(c1cc(Br)c(O)c(Br)c1)c1cc(Br)c(O)c(Br)c1 |  | inactive
22 | CN1CN(C)CN(C)C1 | 5.32% | 
23 | O=C1NC2CCCCN2C12CCN(CCCN1c3ccccc3CCc3ccc(Cl)cc31)CC2 (stereo not given) | -7.31% [at 35.3 µM] | 
24 | CCCCCCCCCCCCCC[n+]1ccccc1 | -11.8% | 
25 | O=S(O)O | -3.65% [at 15.8 µM] | 
26 | COC(=O)CC#N | 3.62% | 
27 | Cc1cn[nH]c1 | -2.97% [at 35.3 µM] | 
28 | CN(C)CCOC(c1ccccc1)c1ccccc1 (tested in a mixture with another compound) | -0.651% | 
29 | Cc1ccc(-n2[nH]c(C)c(N=Nc3cccc(-c4cccc(C(=O)O)c4)c3O)c2=O)cc1C | -3.69% [at 35.3 µM] | 
30 | CCOCOCC | 2.32% | 
31 | CCN=C1C=CC(=C(c2ccc(N(CC)CC)cc2)c2ccc(N(CC)CC)cc2)c2ccccc21 | -13.6% | 
32 | COc1cccc(O)c1 | -6.67% | 
33 | CC(C)=CCCC(C)CCOC(=O)C(C)C (stereo not given) | -0.783% | 
34 | CCCCCCCCCC(=O)N(C)C | 0.795% | 
35 | COc1cccc(OC)c1O | 2.79% | 
36 | CCCCCCCCCCCCCCNCCO | -10.6% [at 35.3 µM] | 
37 | CNC(=O)c1cc(Oc2ccc(NC(=O)Nc3ccc(Cl)c(C(F)(F)F)c3)cc2)ccn1 | 4.29% [at 35.3 µM] | 
38 | CC(C)=C1CC[C@@H](C)CC1=O | 0.176% | 
39 | C=CC/C=C/C/C=C/C/C=C/C | 9.82% | 
40 | O=C1OC(OC(=O)c2cccnc2Nc2cccc(C(F)(F)F)c2)c2ccccc21 (stereo not given) | -1.09% [at 35.3 µM] | 
